# SW480 rerep: A quantitative high throughput screen for small molecules that induce DNA re-replication in SW480 colon adenocarcinoma cells; SW480 DNA re-replication, Hoechst DNA content imaging, 48 h; Potency, µM (doses to about 46.1 µM), actives largely listed as activators; hit rate 1.8% among 340,000; AID 624297, 2012; note: nearly all actives have a fitted effect of over 55% in size
#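 Quantitative HTS format with DMSO vehicle controls; 48 hr drug incubation at 37 C, then 40 min Hoechst staining and scanning imager measurement at 405 nm excitation.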
# TDP1 cell CPT: qHTS for Inhibitors of human tyrosyl-DNA phosphodiesterase 1 (TDP1): qHTS in cells in presence of CPT; chicken DT40 Tdp1-/-;hTDP1 cells + 20 nM CPT, ATP luminescence, 48 h; Potency, µM (highest dose often 46.2 µM), usual class: inhibitors; hit rate 12% among 420,000; note: nearly all actives have a fitted effect of over 55% in size
#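 Chicken DT40 Tdp1-/- cells complemented with human TDP1, 400 cells/well, exposed to compounds plus 20 nM camptothecin for at least 48 h at 37 C; viability read as ATP content by CellTiter-Glo luminescence.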
# IL-1B inflam inh: qHTS for Inhibitors of Inflammasome Signaling: IL-1-beta AlphaLISA Primary Screen | THP-1 LPS/ATP IL-1B secretion, AlphaLISA, 16 h; hits give low values | activity change, % at 57.5 µM | hit rate 4.7% among 360,000; in the data active = activity change below about -50%; inconclusive = mostly about -30% to -49%
#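 THP-1 cells pretreated 1 hr with compounds (up to 57.5 uM final), then stimulated with LPS (250 ng/mL final) plus ATP (1.25 mM final); secreted IL-1B measured by AlphaLISA after 16 hr, decreased signal indicating inhibition.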
# TDP1 cell noCPT: qHTS for Inhibitors of human tyrosyl-DNA phosphodiesterase 1 (TDP1): qHTS in cells in absence of CPT. hit rate 15% among 420,000. DT40 Tdp1-/- hTDP1 cells, no CPT, ATP luminescence, 48 h. Potency, µM (top dose mostly 46.2 µM), actives largely listed as inhibitors. AID 686978, 2013; note: nearly all actives have a fitted effect of over 55% in size
#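 A cellular qHTS used chicken DT40 cells lacking endogenous Tdp1 but carrying stably transfected human TDP1. Compounds were applied without camptothecin, and cell growth kinetics were judged by ATP-dependent luminescence after ≥48 hr.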
# Chronic BCR inh: qHTS Assay to Find Inhibitors of Chronic Active B-Cell Receptor Signaling. ABC-DLBCL IkBa-CBG/CBR reporter, luminescence ratio, 4 h. hit rate 0.05% among 340,000. Potency, µM (top dose mostly 46.1 µM), usual class: inhibitors. AID 493014, 2011; active = well fitted inhibition curve with a large enough effect in the signal ratio, with a control signal flat, not every such curve was filed as active; inconclusive = small, poorly fitted or top-dose-only effect, or effect the other way, or a change in a side signal; the % refers to the signal ratio
#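 TMD8 ABC-DLBCL cells carrying doxycycline-inducible green luciferase fused to IkappaBalpha plus unfused red luciferase were exposed to compounds (up to 46 uM) for 4 hrs at 37C. Activity came from the overlap-corrected green/red luminescence ratio.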
# MCF10A rereplic: A quantitative high throughput screen for small molecules that induce DNA re-replication in MCF 10a normal breast cells; MCF 10A DNA re-replication, Hoechst nuclear intensity, 48 h; Potency, µM (top dose mostly 46.1 µM), usual class: activators; hit rate 2.9% among 350,000; AID 624296, 2012; note: nearly all actives have a fitted effect of over 50% in size
# Numbers stand for hits; 0 = inactive; ? = inconclusive; - = no result given; [ ] = dose if it differs, or a comment. The list is not random: actives were taken first. Their share in the collection is about 19%. Unless noted, calls come from the whole dose curve; as a rule, active = well fitted curve in the direction sought with a large enough effect; inconclusive = small, poorly fitted or top-dose-only effect, or another doubt; inactive = no such curve, though single readings can be large; an effect the other way counts as inactive or inconclusive.
SMILES,SW480 rerep,TDP1 cell CPT,IL-1B inflam inh,TDP1 cell noCPT,Chronic BCR inh,MCF10A rereplic
COc1ccc(Cn2ccnc2SCC(=O)Nc2ccc(F)cc2F)cc1,-,?,0,23µM,-,-
CCN(CCc1ccccc1)c1ccc2c(c1)C1CC2CCN1Cc1ccccc1 (stereo unspecified),-,6.51µM,0,5.8µM,-,-
O=C(O)COn1c(-c2ccccc2)nc2ccc(Cl)cc21,0,0,0,0,?,0
CCOC(=O)c1ccc(N2C(=O)[C@@H](c3ccccc3)[C@H]2c2ccccc2)cc1,0,?,0,?,?,?
Cc1ccc(C2=CC(c3ccccc3)n3ncnc3N2)cc1 (stereo unspecified),?,?,0,?,-,0
CCn1c(=O)n(CC)c2cc(N3CCCC3)c(NC(=O)c3ccc(C)c([N+](=O)[O-])c3)cc21,0,6.5µM,0,7.3µM,0,0
C[C@@H]1CN([C@@H](C)CO)C(=O)c2cc(Br)cnc2O[C@H]1CN(C)Cc1cccc(C(=O)O)c1,-,0,0,0,-,-
Cc1ccsc1/C=N/Nc1nc2ccccc2[nH]1,0,?,0,?,?,0
O=C(OCc1ccccc1)N1CCC2CC1c1cc(-c3ccc(F)cc3)ccc12 (stereo unspecified),?,?,0,?,-,?
Cc1ccc(S(=O)(=O)N2CCN(C(=O)C3CCCCC3)CC2)cc1,?,0,0,0,?,2.9µM
CCC(COC)NCc1cn(-c2ccc(OC)cc2)nc1-c1cccc(F)c1 (stereo unspecified),?,16µM,-82,23µM,0,0
CC(C)(C)Cc1c(-c2ccc(F)cc2)nc2ccc(Br)cn12,-,?,0,16µM,-,-
Cc1ccc(S(=O)(=O)NCCN=Cc2ccc(N(C)C)cc2)cc1,0,0,0,0,0,0
CCCC(=O)c1ccc(N2CCN(C(=O)c3cccs3)CC2)c(F)c1,0,?,0,?,0,0
CC1CC(C)CN(CC(=O)N2CCOCC2)C1 (stereo unspecified),0,0,0,0,?,0
Cc1ccc(C2=N/C(=C\N3CCCCC3)C(=O)O2)cc1,0,0,-63.4,0,0,?
CCOC(=O)[C@H]1[C@H]2COc3ccc(Br)cc3[C@@H]2N2C(=O)CN(Cc3ccc(Cl)cc3)C(=O)[C@@]12C,0,18µM,0,?,0,?
COc1ccc(C(=O)Cn2nnc(-c3ccccc3NC(=O)C3CC3)n2)cc1,?,18µM,0,16µM,0,0
O=C1c2ccccc2C2(c3ccccc3)NCCN12 (stereo unspecified),0,0,0,0,0,0
CCOc1ccccc1NC(=O)Cn1c(=O)n(-c2ccc(Cl)cc2)c(=O)c2oc3ccccc3c21,-,0,-,0,-,-
CC(=O)c1cc(CCC(=O)NC2CCCCCC2)oc1C,0,0,0,0,0,0
CCOC(=O)C1CCCN(C(=O)c2cc3c(Cl)nc4ccccc4c3s2)C1 (stereo unspecified),-,?,-,18µM,-,-
O=C(Nc1ccc(Cl)cc1)c1ccc(-n2cccn2)c([N+](=O)[O-])c1,0,23µM,0,15µM,0,?
Cc1nc(C/C(=N\Nc2ccccc2)c2ccc(O)cc2O)cs1,0,?,0,?,0,?
O=C(OCc1ccccc1)N1CCC2CC1c1cc(N3CCNCC3)ccc12 (stereo unspecified),-,?,?,16.4µM,-,-
SMILES,SW480 rerep,TDP1 cell CPT,IL-1B inflam inh,TDP1 cell noCPT,Chronic BCR inh,MCF10A rereplic
COc1ccc(-n2nc([N+](=O)[O-])c(=NCCc3cccc(C)c3)n2O)cc1,0,?,0,?,0,?
O=[N+]([O-])c1cnc(Nc2ccccc2)nc1Nc1ccccc1,0,0,0,0,0,0
Cn1cccc1CC(=O)N/N=C/C=C/c1ccco1,0,?,0,0,0,0
Cc1ccc2cc(C#N)c(NCc3ccccc3)nc2c1,?,0,0,0,0,9.2µM
CC(C)Cn1c(SCc2cccc(F)c2)nc2ccsc2c1=O,-,14.6µM,-,29.1µM,-,-
O=C(COc1ccccc1[N+](=O)[O-])NCC1(N2CCOCC2)CCCCC1,0,?,0,20.6µM,?,0
O=C(NCC(=O)N1CCN(c2ccccc2F)CC1)c1ccc(Br)o1,0,0,0,0,0,0
COc1ccc(N2CCN(C(=O)c3oc4ccccc4c3NC(=O)Cc3ccc(OC)c(OC)c3)CC2)cc1,0,?,0,0,0,0
C[C@H](NC(=O)N1CCn2c1nc1ccccc12)C(=O)N1CCCCC1,0,16.4µM,0,?,0,0
COc1cc(OC)c(OC)cc1/C=C/c1ccnc2ccccc12,?,13µM,0,16µM,-,?
O=C(Nc1ccc(Cl)cc1Cl)c1cc(S(=O)(=O)N2CCC3(CC2)OCCO3)ccc1F,-,16µM,-,16µM,0,-
CCN(CC)c1nc(C(N)=O)cc(-c2ccccc2)n1,?,0,-72.9,0,?,?
Cc1nc(N(C)C2CCCCC2)c2nnn(Cc3ccc(F)cc3)c2n1,-,?,0,?,-,-
O=C(CCn1c(=O)c2cccn2c2ccc(F)cc21)NCCc1ccccc1,0,21µM,0,18µM,0,0
CN(C)c1ccc(/C=C(\C#N)C(=O)c2ccccc2)cc1,0,0,0,0,0,0
Cc1ccccc1C(=O)Nc1ccccc1-c1nnn(CC(=O)Nc2ccc3c(c2)OCCO3)n1,0,23µM,0,15µM,0,23µM
COc1ccc(-n2cc(CNC(C)c3ccncn3)c(-c3cccc(F)c3)n2)cc1 (stereo unspecified),0,?,0,26µM,0,0
Cc1nc2ccc(NC(=O)c3ccc(Cl)c(S(=O)(=O)N(C)c4ccccc4)c3)cc2s1,0,13µM,0,3.26µM,?,?
Cc1ccc(NC(=O)c2nc(SCc3ccccc3F)ncc2Cl)cc1,-,0,-,0,-,-
O=C(Nc1ccccc1)N1CCN(S(=O)(=O)c2ccccc2)CC1,0,0,0,0,0,0
Cc1ccc(-c2ccc(/C=N/O)o2)cc1[N+](=O)[O-],0,0,?,?,?,0
COc1ccccc1CNc1ccc(-c2nc(C)no2)cc1[N+](=O)[O-],-,7.3µM,-,7.3µM,-,-
